From PubChem
An excerpt weighted towards active compounds, which were near 21% of everything screened.
Pf growth 96h = Primary qHTS for delayed death inhibitors of the malarial parasite plastid, 96 hour incubation. 320,000 tested, 6.9% active. Potency, µM (top dose mostly 28.7 µM), for inactives: at the top dose activity change, negative = inhibition, usual class: inhibitors. P. falciparum luciferase reporter growth, 96 h; active means well fitted inhibition curve with a large enough effect; inconclusive means small, poorly fitted or top-dose-only effect, or another doubt; inactive means no such curve, though single readings can be large or run the other way; further: potency means the concentration at half of the fitted maximal effect; on the % scale 0 is the no-effect control and ±100 the full control effect
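Infected RBCs, 2% Hct / 0.05% parasitemia final; luciferase-reporter P. falciparum; cpd 96 h, 37 C, 5% CO2; luciferase detection reagent; luminescence.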
Cycloheximide cs = Cycloheximide Counterscreen for Small Molecule Inhibitors of Shiga Toxin | max response, % | cell reporter, cycloheximide protein synthesis inhibition counterscreen | AID 2314, 2010 | 300,000 tested, 12% active; in the data active means max response mostly above about 13%, no sharp cut-off; inactive means mostly below about 14%; further: read at 38.3 µM for the half of the compounds with a filed dose; 0% is about no effect
Pf growth 48h = Primary qHTS for delayed death inhibitors of the malarial parasite plastid, 48 hour incubation; AID 504832, 2011; Potency, µM (titrated, usually from 28.7 µM), for the others: at the highest dose activity change, negative = inhibition, usual class: inhibitors; 310,000 tested, 5.9% active; P. falciparum luciferase growth in erythrocytes, 48 h; active means well fitted inhibition curve with a large enough effect; inconclusive means small, poorly fitted or top-dose-only effect, or another doubt; inactive means no such curve, though single readings can be large or run the other way; further: potency means the concentration at half of the fitted maximal effect; on the % scale 0 is the no-effect control and ±100 the full control effect
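Cell-based growth assay: transgenic P. falciparum expressing firefly luciferase, cultured in red cells within RPMI 1640 containing 0.5% w/v Albumax, 24 mM bicarbonate and gentamycin. A drop in luciferase activity indicates inhibition.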
SARS PLpro yeast = qHTS of Yeast-based Assay for SARS-CoV PLP | S. cerevisiae expressing SARS-CoV PLpro, growth rescue | Potency, µM (titrated, usually from 32.9 µM), inactives show top-dose activity, positive = growth rescue, usual class: activators | 330,000 tested, 0.19% active; further: potency means the concentration at half of the fitted maximal effect; 0% is about no effect; nearly all actives have a fitted effect of over 55% in size
NS1 function inh = qHTS Assay for Inhibitors of Influenza NS1 Protein Function; Potency, µM (top dose mostly 46.1 µM), for the others: top-dose activity, positive = more growth; 270,000 tested, 0.4% active; AID 2326, 2010; further: potency means the concentration at half of the fitted maximal effect; actives are rising curves; nearly all actives have a fitted effect of over 50% in size
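Growth recovery, yeast-based: influenza A NS1 expressed in S. cerevisiae causes slow growth, and suppressors are detected by OD600. The parent strain without NS1 is used as positive control.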
Shiga toxin inh = A qHTS for Small Molecule Inhibitors of Shiga Toxin. inhibition, % at 38.7 µM. Vero cells, Shiga toxin protein synthesis inhibition reporter. 290,000 tested, 9.2% active. AID 2315, 2010; in the data active means inhibition mostly above about 28%, no sharp cut-off; inactive means mostly below about 43%; further: 0% is about no effect
Numbers without * were called inactive; ? = inconclusive; . = no result given. Unless noted, the call rests on the fitted dose curve.

SMILES	Pf growth 96h	Cycloheximide cs	Pf growth 48h	SARS PLpro yeast	NS1 function inh	Shiga toxin inh
Cc1ccc(C(=O)Nc2ccc(Br)c(C(F)(F)F)c2)cc1	12µM*	82*	?	-24%	-77%	108*
Cc1ccc(OCCC(=O)OCC(=O)N2CCN(S(=O)(=O)c3ccc(C)cc3)CC2)cc1	89%	.	0%	3%	.	.
CNS(=O)(=O)c1ccc2nc(NC(=O)/C=C/c3ccco3)sc2c1	22%	13	1%	-6%	.	26
COc1cc(C2NC(=S)NC3=C2CCc2ccccc23)cc(OC)c1OC (stereo not given)	?	-1	?	5%	23%	-17
O=C(c1ccco1)N1CCN(C(=O)C2CCCO2)CC1 (stereo not given)	39%	4	-13%	4%	10%	13
Cc1ccc(-n2cc(CNCCc3cscn3)c(-c3ccc(F)cc3)n2)cc1	7%	10	?	0%	3%	29
COc1ccccc1NC(=O)Cn1c(CCC(=O)O)ccc1-c1ccc(C)cc1	8%	-3	?	-5%	.	3
CCOc1ccccc1N1CCN(C(=O)c2csc(C)c2CC)CC1	11%	-2	?	0%	.	-2
COC(=O)C1Cc2ccccc2CN1S(=O)(=O)c1ccc(F)cc1 (stereo not given)	1.3µM*	-1	-8%	-2%	-6%	15
COC(=O)CCC(=O)OC1(C)C(=O)C=C2C=C(C3CC3)N(CCc3ccccn3)C=C2C1=O (stereo not given)	?	-3	24%	-2%	3%	-7
CC(C)c1onc(C(=O)N(C)C2CCCCC2)c1[N+](=O)[O-]	12%	26*	?	-6%	.	23
O=Cc1cccc(OCc2cccc3ccccc23)c1	74%	34*	65%	-1%	-5%	63*
O=Cc1ccc(OCC(=O)N2CCOCC2)cc1	10%	-1	35%	0%	-2%	-7
CC(c1ccco1)N(C(=O)c1ccc(C(F)(F)F)cc1)c1ccccn1 (stereo not given)	27%	18	-1%	0%	.	23
CC1Cc2ccccc2N1C(=O)c1ccnc(C(C)(C)C)c1 (stereo not given)	30%	5	12µM*	7%	-50%	-11
COc1cc(/C=N/Nc2ccc(Cl)c(C(=O)O)c2)ccc1OC(=O)c1ccc(F)cc1	349%	13	115%	-1%	4%	23
CC1CCN(c2nc3c(c(=O)n(C)c(=O)n3C)n2Cc2ccccc2)CC1	?	-2	13µM*	-3%	-40%	-14
Clc1ccc(SCCCCN2CCNCC2)cc1	12µM*	39*	?	-22%	?	65
COc1ccc(OC)c(NC(=O)CSc2nnc(CNC(=O)c3ccco3)o2)c1	2.6µM*	-3	.	-2%	4%	4
CC1CN(S(=O)(=O)c2cccc(C(=O)Nc3cc(Cl)ccc3N3CCOCC3)c2)CC(C)O1 (stereo not given)	9.3µM*	.	9.3µM*	3%	.	.
Cc1cc(=O)[nH]c(SCC(=O)c2ccc(C)c(C)c2)n1	42%	13	34%	-16%	-16%	62
N/C(=N\O)c1cn([C@@H]2O[C@@H](CO)[C@H](O)[C@@H]2O)c2ncnc(NO)c12	.	.	.	.	-5%	.
O=C1NC(=O)/C(=C\c2ccc(OCc3cnc(Cl)s3)cc2)S1	20%	-3	52%	0%	-6%	-4
O=C(NCCc1ccc(F)cc1)c1ccc(Cl)c(S(=O)(=O)N2CCOCC2)c1	12µM*	.	9.3µM*	-6%	.	.
N=c1c(-c2nc3ccccc3[nH]2)cc(C(=O)c2cccs2)nn1-c1ccccc1	?	3	?	2%	?	-7
O=C(COc1ccccc1)Nc1ccc(-c2nnc(-c3ccco3)o2)cc1	.	-4	6%	-5%	10%	2
CCOc1ccccc1N1CC(C(=O)N2CCOCC2)CC1=O (stereo not given)	-14%	6	7%	-1%	-4%	-7
CCN(CC)C(=O)CSc1nc2c(sc(=S)n2-c2ccccc2)c(=O)n1-c1ccc(OC)c(OC)c1	8%	-1	4.7µM*	2%	8%	17
